Source: PubChem BioAssay (NCI)
This is part of a sample that, as a whole, favours compounds with a hit. Of some 79,000 tested, about 15% had one in any assay. Calls of active or inactive are those of the source. Rule as the data show it: active = growth inhibition above about 70%; inactive = the rest.

Tests used:
[1] = NCI Yeast Anticancer Drug Screen. Data for the rad52 strain (AID 147);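 also: 0% = growth of vehicle-treated control cultures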; conditions: S. cerevisiae rad52 mutant growth inhibition, hits give high values
Procedure, shortened: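 Yeast strain carrying a DNA damage repair alteration was exposed to test compounds. Growth inhibition was measured relative to vehicle-treated controls.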

[2] = NCI Yeast Anticancer Drug Screen. Data for the wt1 strain (AID 149);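 also: 0% = growth of vehicle-treated wt1 cultures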; conditions: S. cerevisiae wt1 strain (SPY 50644) growth inhibition, hits give high values
Procedure, shortened: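 Measured: growth of wt1 yeast under compound versus vehicle treatment, reported as inhibition.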

[3] = NCI Yeast Anticancer Drug Screen. Data for the rad50EPP+ strain (AID 151);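 also: 0% = growth of vehicle-treated control cultures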; conditions: S. cerevisiae rad50 mutant strain, hits give high values
Procedure, shortened: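 Yeast strain carrying rad50 alteration (rad50EPP+) exposed to compounds; growth inhibition measured relative to vehicle-treated controls.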

[4] = NCI Yeast Anticancer Drug Screen. Data for the mgt1 strain (AID 153); conditions: S. cerevisiae mgt1 mutant growth inhibition, hits give high values
Procedure, shortened: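 Yeast mgt1 strain (DNA repair/cell-cycle alteration panel) exposed to compounds; growth inhibition measured relative to vehicle-treated controls.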

[5] = NCI Yeast Anticancer Drug Screen. Data for the mec2-1 strain (AID 157); conditions: S. cerevisiae mec2-1 strain, hits give high values
Procedure, shortened: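 mec2-1 yeast strain, carrying an alteration in DNA damage repair or cell cycle control, was exposed to compounds; growth inhibition was measured relative to vehicle-treated controls.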

[6] = NCI Yeast Anticancer Drug Screen. Data for the rad14 strain (AID 159);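 also: 0% = growth of vehicle-treated control cultures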; conditions: S. cerevisiae rad14 strain growth inhibition, hits give high values
Procedure, shortened: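 Here, inhibition of yeast growth was measured after compound exposure, using a strain with a genetic defect in DNA damage repair and vehicle-treated cultures as the reference.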

[7] = NCI Yeast Anticancer Drug Screen. Data for the sgs1 mgt1 strain (AID 161);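 also: 0% = growth of cultures given vehicle only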; conditions: S. cerevisiae sgs1 mgt1 strain, hits give high values
Procedure, shortened: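 Yeast cells carrying a defined DNA-repair defect were exposed to test compounds. Growth inhibition was measured relative to vehicle-treated controls.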

[8] = NCI Yeast Anticancer Drug Screen. Data for the CLN2oe strain (AID 163);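 also: 0% = growth of vehicle-only control cultures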; conditions: S. cerevisiae CLN2oe strain, hits give high values
Procedure, shortened: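 Yeast cells carrying a defined cell-cycle control alteration were exposed to test compounds. Growth inhibition was scored against vehicle-treated control cultures.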

[9] = NCI Yeast Anticancer Drug Screen. Data for the cln2 rad14 strain (AID 165);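 also: 0% = growth equal to vehicle treated cultures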; conditions: S. cerevisiae cln2 rad14 strain, hits give high values
Procedure, shortened: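 Yeast carrying cln2 and rad14 alterations (cell cycle control and DNA damage repair) were exposed to compounds. Growth inhibition was measured against vehicle-treated controls.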

[10] = NCI Yeast Anticancer Drug Screen. Data for the bub3 strain (AID 167); conditions: S. cerevisiae bub3 mutant strain, hits give high values
Procedure, shortened: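 Whole-cell yeast assay. The mutant strain was incubated with compounds, and growth inhibition was determined by comparison with vehicle-treated cells.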

[11] = NCI Yeast Anticancer Drug Screen. Data for the wt2 strain (AID 169);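 also: 0% = growth of vehicle-treated yeast cultures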; conditions: S. cerevisiae wt2 strain growth inhibition, hits give high values
Procedure, shortened: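 Yeast cells were exposed to test compounds, and growth inhibition was measured relative to vehicle-treated controls.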

[12] = NCI Yeast Anticancer Drug Screen. Data for the mlh1 strain (AID 171);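 also: 0% = growth of vehicle-treated control cultures of the same strain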; conditions: S. cerevisiae mlh1 strain growth inhibition, hits give high values
Procedure, shortened: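 Yeast carrying a defined genetic alteration in DNA damage repair or cell cycle control were exposed to test compounds. Growth inhibition was measured relative to vehicle-treated controls.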

[13] = NCI Yeast Anticancer Drug Screen. Data for the sgs1 strain (AID 173);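 also: 0% = growth of vehicle-only control cultures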; conditions: S. cerevisiae sgs1 mutant, hits give high values
Procedure, shortened: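 Yeast mutant strains carrying defined defects in DNA damage repair or cell cycle control were exposed to test compounds. Growth inhibition was scored against vehicle-treated controls.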

[14] = NCI Yeast Anticancer Drug Screen. Data for the mlh1 rad18 strain (AID 175); conditions: S. cerevisiae mlh1 rad18 strain growth inhibition, hits give high values
Procedure, shortened: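 Growth inhibition of the yeast strain was measured after compound exposure and expressed relative to vehicle-treated controls. The strain carries defined defects in DNA damage repair.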

[15] = NCI Yeast Anticancer Drug Screen. Data for the rad18 strain (AID 177); conditions: S. cerevisiae rad18 mutant growth inhibition, hits give high values
Procedure, shortened: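 Yeast carrying a defined DNA damage repair alteration were exposed to compounds. Growth inhibition was expressed relative to vehicle-treated controls.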

[16] = at 5.0 µM (retest, dose inferred, filed as 0.5)
[17] = at 50.0 µM (retest, dose inferred, filed as 5.0)

Measured: growth inhibition

O=C1N=C2SC=C(NC(=S)Nc3ccccc3)N2NC12c1ccccc1-c1ccccc12
active: [1]; at 100.0 µM 73% | [2]; at 100.0 µM 78% | [4]; at 33.0 µM 77% | [4]; at 100.0 µM 88% | [5]; at 100.0 µM 81% | [6]; at 100.0 µM 84% | [8]; at 100.0 µM 76% | [10]; at 50.0 µM 74.7% | [10]; at 100.0 µM 70% | [11]; at 33.0 µM 76% | [11]; at 100.0 µM 90% | [12]; at 100.0 µM 81% | [13]; at 33.0 µM 81% | [13]; at 100.0 µM 90% | [15]; at 100.0 µM 77%
inactive: [1]; at 1.2 µM 11% | [1]; at 3.7 µM 12% | [1]; at 11.0 µM 19% | [1]; at 33.0 µM 46% | [2]; at 1.2 µM 3% | [2]; at 3.7 µM 3% | [2]; at 11.0 µM 7% | [2]; at 33.0 µM 38% | [3]; at 1.2 µM 2% | [3]; at 3.7 µM 7% | [3]; at 11.0 µM 5% | [3]; at 33.0 µM 11% | [3]; at 100.0 µM 16% | [4]; at 1.2 µM 6% | [4]; at 3.7 µM 6% | [4]; at 11.0 µM 30% | [5]; at 1.2 µM 15% | [5]; at 3.7 µM 13% | [5]; [16] -11% | [5]; at 11.0 µM 22% | [5]; at 33.0 µM 57% | [5]; [17] 8% | [5]; at 50.0 µM 45.9% | [6]; at 1.2 µM 10% | [6]; at 3.7 µM 3% | [6]; at 11.0 µM 14% | [6]; at 33.0 µM 49% | [7]; [16] -8% | [7]; [17] 44% | [7]; at 50.0 µM 25.6% | [8]; at 1.2 µM 12% | [8]; at 3.7 µM 4% | [8]; at 11.0 µM 13% | [8]; at 33.0 µM 64% | [9]; [16] -4% | [9]; [17] 15% | [9]; at 50.0 µM 57.9% | [10]; at 1.2 µM 10% | [10]; at 3.7 µM 5% | [10]; [16] -14% | [10]; at 11.0 µM 11% | [10]; at 33.0 µM 54% | [10]; [17] 46% | [11]; at 1.2 µM 2% | [11]; at 3.7 µM 4% | [11]; at 11.0 µM 23% | [12]; at 1.2 µM 10% | [12]; at 3.7 µM 8% | [12]; at 11.0 µM 20% | [12]; at 33.0 µM 59% | [13]; at 1.2 µM 10% | [13]; at 3.7 µM 15% | [13]; at 11.0 µM 28% | [14]; [16] -10% | [14]; [17] 41% | [14]; at 50.0 µM 69.7% | [15]; at 1.2 µM 14% | [15]; at 3.7 µM 19% | [15]; at 11.0 µM 24% | [15]; at 33.0 µM 49%
